This is part of a sample that, as a whole, favours compounds with a hit. Of some 83,000 tested, about 20% had one in any assay.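 Percent growth is the endpoint: 0 to 100 indicates growth inhibition (40 means 60% inhibition), 0 means no net growth, and negative values indicate cell death.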 Active and inactive are the calls of the source.
System: HOP-62 NSCLC
Experiment: NCI-60 one-dose screen, 48 h (100 = growth as untreated, 0 = no growth, -100 = all killed)
Settings: 10 µM unless noted
Procedure: Growth inhibition of the HOP-62 human Non-Small Cell Lung tumor cell line is measured as a screen for anti-cancer activity. Cells are grown in 96 well plates and exposed to the test compound for 48 hours. Compounds are tested at a single concentration, which is 10^-5 M for most compounds. The reported endpoint is percent growth (GI% or GIPRCNT), where numbers from 0 - 100% represent growth inhibition, and numbers from -100% - 0 represent cell death. For example, a value of 40 represents 60% growth inhibition. A value of 0 means no net growth occurred over the course of the experiment. A value of -40 indicates 40% of cells at the beginning of the experiment died by the end of the experiment. A value of -100 means all cells are dead at the end of the experiment.
NCI-60 Human Tumor Cell Lines Screen was performed using the standard one-dose NCI protocol, which is described in more detail at https://dtp.cancer.gov/discovery_development/nci-60/default.htm.
Compounds with GIPRCNT values below 10 were considered active. Activity score was based on GIPRCNT using the following formula: […]
Score is 0 for GIPRCNT values of 100 or above, 50 for GIPRCNT values of 0, and 100 for GIPRCNT values of -100.

| SMILES | growth |
| --- | --- |
| COc1ccc(NC(=O)c2sc3nc(C(C)C)ccc3c2N)cc1 | 93.2% (inactive) |
| COc1ccccc1/C=C/C(=O)c1ccc(OC)c(S(N)(=O)=O)c1 | 13.5% (inactive) |
| COc1ccc(C2(SCCNCc3cc(N(C)C)ccn3)c3ccccc3C=Cc3ccccc32)cc1 | 40% (inactive) |
| O=C(/C=C/Nc1ccc2oc(=O)ccc2c1)c1cc2cc(Br)ccc2oc1=O | 95.4% (inactive) |
| O=C(Cn1c(/C=C/c2ccccc2)nc2ccccc2c1=O)Nc1ccc(Cl)cc1 | 57.9% (inactive) |
| COc1cc(-c2nc3ccc(C)cc3[nH]2)ccc1OCc1nnc(-c2ccc(Br)cc2)o1 | 48% (inactive) |
| O=C(COc1ccc(NC(=O)Nc2ccc(Cl)c(Cl)c2)cc1)N=Nc1c(O)[nH]c2ccc(Cl)cc12 | -61.3% (active) |
| COc1cc(-c2cc(-c3cccc(OCC(=O)O)c3)[nH]c(=O)c2C#N)cc(OC)c1OC | 99.1% (inactive) |
| O=C(/C=C/c1ccc(-c2ccccc2)cc1)c1nc2ccccc2n1Cc1ccc(Br)cc1 | 56.4% (inactive) |
| Cc1ccc(C2=NN(c3nc(-c4cc5ccccc5oc4=O)cs3)C(c3ccc(C)cc3)C2)cc1 (stereo not given) | 91.2% (inactive) |
| CC(=O)Nc1ccc(-n2cnc3cc(-c4ccc(O)cc4)ccc32)cc1C(F)(F)F | 34.4% (inactive) |
| CN1CCN(Cc2ccc(C(=O)Nc3cccc(C#Cc4cccc5[nH]nc(N)c45)c3)cc2C(F)(F)F)CC1 | -90.1% (active) |
| CCOC(=O)C(N=Nc1ccc(S(=O)(=O)N=C(N)N)cc1)C(C)=O (stereo not given) | 119% (inactive) |
| CCCSc1nc(Nc2ccc(S(N)(=O)=O)cc2)c(C#N)c(-c2cc(OC)c(OC)c(OC)c2)n1 | 32.5% (inactive) |
| COc1cc(C2CC(c3ccc(S(=O)(=O)NCCNc4nc(Nc5ccc(F)cc5)nc(N(C)C)n4)cc3)=Nc3c(N)nc(N)nc3N2)cc(OC)c1OC (stereo not given) | 94.3% (inactive) |
| O=C(CSc1nc2ccccc2c(=O)[nH]1)NCCN1CCCCC1 | 106% (inactive) |
| O=C(/C=C/c1cccc(OCc2ccccc2)c1)c1nc2ccccc2[nH]1 | 50.5% (inactive) |
| CN(C)CCCNC(=O)c1cc(NC(=O)c2cc(NC(=O)c3ccc(/C=C/c4ccccc4)cc3)cn2C)cn1C | 74.1% (inactive) |
| COc1cc2oc(-c3cccc(C(=O)Nc4ccc(Cl)cc4)c3)cc(=O)c2c(OCC(=O)N[C@@H](Cc2ccccc2)C(=O)O)c1OC | 120% (inactive) |
| COc1ccc2[nH]c(O)c(N=NC(=O)COc3ccc(NC(=O)Nc4ccccc4)cc3)c2c1 | -6% (active) |

| SMILES | growth |
| --- | --- |
| Cc1cccc(Nc2nc3ccccc3nc2/C=C/c2ccc(F)cc2)c1 | 99.7% (inactive) |
| O=C(CN1C(=O)/C(=C/c2ccccc2F)SC1=S)N1CCOCC1 | 119% (inactive) |
| COc1ccc(NC(=O)Cn2c(/C=C/c3cccc([N+](=O)[O-])c3)nc3ccccc3c2=O)cc1 | 40.9% (inactive) |
| Nc1nc(-c2ccccc2)c(N=Nc2ccc([N+](=O)[O-])cc2Cl)s1 | 101% (inactive) |
| O=C(NN1C(=O)/C(=C/C=C/c2ccc([N+](=O)[O-])o2)SC1=S)c1ccccc1O | -53.5% (active) |
| COC(=O)C[C@](O)(CCCC(C)(C)O)C(=O)O[C@H]1C(OC)=C[C@@]23CCCN2CCc2cc4c(cc2[C@@H]13)OCO4 | 14.3% (inactive) |
| NS(=O)(=O)c1ccc(CCNC(=O)CSc2ccc(-c3ccc(Br)cc3)nn2)cc1 | 75.9% (inactive) |
| C#CCOc1ccc(/C=N/Nc2nc(-c3cc4cc(Br)ccc4oc3=O)cs2)cc1OC | 51.7% (inactive) |
| COc1cc(CNC(=O)/C=C/c2ccc3c(c2)OCO3)ccc1OCc1cn(-c2ccc([N+](=O)[O-])cc2)nn1 | 77.8% (inactive) |
| COc1cc2c(c(OC)c1OC)C(=O)CC(c1cccc(NC(=O)[C@@H](N)CC(C)C)c1)O2 (stereo not given in full) | 99% (inactive) |
| N=C1N=C(SCc2nc3ccccc3[nH]2)NC(=O)/C1=C/c1ccc(Cl)cc1 | 102% (inactive) |
| CC1=C(C(=O)c2ccccc2)C(c2ccc(-n3cncn3)cc2)n2c(nc3ccccc32)N1 (stereo not given) | 71.5% (inactive) |
| COc1ccc(-c2ccc(SCC(=O)Nc3ccc(S(N)(=O)=O)cc3Br)nn2)cc1 | -9.99% (active) |
| COc1ccc(/C=C/c2nc3ccccc3c(=O)n2CC(=O)Nc2ccc(Cl)cc2)cc1 | 8.06% (active) |
| C[C@H](Nc1nc(NCCc2ccccc2)nc2ccccc12)c1ccccc1 | -90.3% (active) |
| CN(C)CCCNC(=O)c1cc(NC(=O)c2cc(NC(=O)c3ccc(C#Cc4ccccc4)cc3)cn2C)cn1C | 8.16% (active) |
| COc1ccccc1C(=O)NN1C(=O)/C(=C/C2=Cc3ccccc3OC2)SC1=S | 106% (inactive) |
| CCCSc1nc(Nc2ccc(S(N)(=O)=O)cc2)c(C#N)c(-c2ccc(Cl)cc2)n1 | -2.6% (active) |
| COc1ccc(-c2nc3ccc(C(=O)NN4C(=O)c5ccc([N+](=O)[O-])cc5C4=O)cc3[nH]2)cc1 | 91.8% (inactive) |
| CC1=C(C(=O)c2ccccc2)C(c2cccc3ccccc23)n2c(nc3ccccc32)N1 (stereo not given) | 40.4% (inactive) |

From PubChem BioAssay (NCI)
